# According to PubChem BioAssay AID463173 (ICCB-Longwood Screening Facility, Harvard Medical School, 2010):
# In all, about 52,000 compounds went through this assay and about 1,700 (3.3%) were called active. For the sample, actives were picked, then their nearest neighbours and some compounds at random. A number with no mark means an inactive call. No stated cut-off is given here; in the data, active means survival mostly below about 52% (no sharp cut-off); inactive means mostly above about 56%.
# System: Wild type
# Experiment: growth inhibition of S. aureus wild type versus tarO mutant, primary screen, teichoic acid synthesis inhibitors, RN4220, OD600 (AID 463173)
# Conditions: S. aureus RN4220 wild type/DeltatarO growth, OD600, 18 h, active compounds read low, screened at 18.75 µg/mL (by protocol)
row,SMILES,survival
1,COc1ccc(CNC(=O)c2cc3c(s2)-c2ccccc2OC3)cc1,92%
2,CCOC(=O)c1c(-c2ccc(C)cc2)csc1NC(=O)c1nc(SCC)ncc1Cl,78%
3,Cc1cn(C)c(CC(=O)NCc2cccc(Cl)c2)c1C(=O)O,-3% (active)
4,Cc1noc(-c2ccc(-c3noc(-c4ccccc4)n3)cc2)n1,-6% (active)
5,Cc1cc(N2CCN(c3cccc(C(F)(F)F)c3)CC2)n2nc(-c3ccccc3)nc2n1,87%
6,CC1=CC(C)(C)N(CC(=O)c2ccccc2)c2ccc(C)cc21,109%
7,Cc1ccc2nc(-c3ccccc3F)c(Nc3ccc(Cl)cc3)n2c1,11% (active)
8,COc1ccc(-c2nc3ccccc3o2)cc1NC(=O)c1ccc(-c2ccc(Br)cc2)o1,73%
9,O=C(Nc1cccc(C(F)(F)F)c1)C1CCN(S(=O)(=O)c2cccs2)CC1,92%
10,Cc1ccc(CN2COc3c(Cl)cc4c(-c5ccccc5)cc(=O)oc4c3C2)cc1,87%
11,Cc1ccccc1Cn1c(CN2CCC(C(=O)NCc3ccc(Cl)cc3)CC2)cc2ccccc21,60%
12,COc1ccc(Cl)cc1N=C1NC(=O)CC(C(=O)Nc2ccccc2C(F)(F)F)S1 (stereo not drawn),71%
13,CCc1ccc(-c2cc(C)no2)cc1S(=O)(=O)Nc1cc(OC)c(OC)c(OC)c1,83%
14,COC(=O)c1ccc(CSc2nc3c([nH]c4ccccc43)c(=O)n2-c2ccc(Cl)cc2)o1,121%
15,CCC1CCCCN1S(=O)(=O)c1cc2c3c(c1)CC(=O)N3CCC2 (stereo not drawn),95%
16,O=C(NCCc1nc2ccccc2n1Cc1ccccc1F)c1ccc(F)cc1,82%
17,Cn1c(=O)n(C)c2cc(N3CCOCC3)c(NS(=O)(=O)c3ccc(Cl)cc3)cc21,93%
18,Cc1c(C(=O)NCc2ccc(F)cc2)oc2ccc(S(=O)(=O)N3CCCCC3)cc12,84%
19,Cc1cccc(-n2c(=O)c3c(c4cc(C)ccc4n3C)n(Cc3ccccc3F)c2=O)c1,153%
20,COc1cc(NC(=O)CSc2ncc(S(=O)(=O)c3ccc(Br)cc3)c(=O)[nH]2)cc(OC)c1,84%
21,Cc1cc(OCCn2c(CCNC(=O)C3CCCCC3)nc3ccccc32)ccc1Cl,67%
22,COc1ccc(OC)c(Nc2ncnc3c2cnn3-c2cccc(Cl)c2)c1,64%
23,Cc1nc2c(-c3ccccc3)c(C)[nH]n2c(=O)c1Cc1ccc(C(C)C)cc1,-5% (active)
24,COc1ccc(-c2nc(C)c(CCNC(=O)c3ccc(C(F)(F)F)cc3)s2)cc1OC,-4% (active)

row,SMILES,survival
1,Cc1nc2nc(SCC(=O)NCc3ccccc3Cl)nn2c(C)c1Cc1ccccc1,68%
2,Cc1cc(C)cc(NC(=O)c2cc(C)nc3c2c(C)nn3-c2ccccc2)c1,-6% (active)
3,O=C(Nc1ccc(Cl)c(Cl)c1)N1CCC(c2ccccc2)C1 (stereo not drawn),71%
4,Cc1ccnc(NCc2cccc3ccccc23)c1,115%
5,CC(C)OCCCn1c(SCC(=O)c2ccccc2)nc2c(sc3ccccc32)c1=O,72%
6,COC(=O)C1=C(c2ccccc2)c2ccccc2S(=O)(=O)N1CC(=O)Nc1ccc(OC)cc1OC,154%
7,Cc1c(CNC(C)CCc2ccccc2)c(C(=O)O)c(C)n1Cc1ccc(F)cc1 (stereo not drawn),93%
8,Cc1ccc(Cl)cc1N1CCN(CCCNC(=O)c2nnc(Cc3cccc(Cl)c3)o2)CC1,12% (active)
9,CCOc1cccc(CNc2ccc(O)cc2)c1OCc1ccccc1Cl,54%
10,COC(=O)c1ccc(Cn2nnc3sc4c(c3c2=O)CCCC4)cc1,77%
11,Cc1ccc(CNS(=O)(=O)c2ccc3[nH]c4c(c3c2)CCCC4)cc1,82%
12,Cc1ccc(-c2cc3ncc(C(=O)c4cc([N+](=O)[O-])ccc4O)cn3n2)cc1,15% (active)
13,Cc1ccc(C)c(Nc2ncnc3c2cnn3-c2ccc(F)cc2)c1,-3% (active)
14,CCc1nc(-c2cc(S(=O)(=O)N3CCN(c4ccccc4OC)CC3)ccc2OC)no1,69%
15,Cc1ccc(-c2nc(CS(=O)CC(=O)N3CCN(c4ccc(Cl)cc4)CC3)c(C)o2)cc1 (stereo not drawn),73%
16,CNC(=O)C1CCC(Cn2c(=O)c3sccc3n(CC(=O)NCc3ccc(C)cc3)c2=O)CC1 (stereo not drawn),73%
17,O=C(Nc1nc2c(s1)CCCCCC2)Nc1ccc(F)cc1F,-2% (active)
18,COc1ccccc1C(=O)Nc1c(C(=O)NC(C)(C)C)oc2ccccc12,80%
19,Cc1nn(CCC(=O)NCc2ccc(N(C)C)cc2)c(=O)c2nn(-c3ccccc3)c(C)c12,87%
20,COc1ccc(C(=O)Nc2c(C(=O)c3ccccc3)oc3ccccc23)cc1,75%
21,O=C(CS(=O)(=O)c1cccc2nsnc12)N1CCN(c2ccccc2F)CC1,94%
22,COc1ccc2c(c1)-c1nc(NC(=O)c3ccc(Cl)cc3)sc1CC2,93%
23,COC(=O)c1cc2c(cc1NC(=O)c1cnn(-c3ccccc3)c1-n1cccc1)OCO2,80%
24,COc1ccc(NS(=O)(=O)c2ccc3nc(-c4ccccc4)[nH]c3c2)cc1,81%
